Several values for one entry are separate records, joined by “and”; a condition that tells them apart may be missing. Equal entries are not always repeated. Activity calls are given as the source filed them.
Assays:
[1] = binders of probe aFSTL3 on microarray, primary screen, stem cell growth factor project, biochemical, small-molecule microarray, fluorescence 635/667 (AID 1064); conditions: higher = more signal;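 further: measures binding of the biotinylated anti-FSTL3 antibody to printed compounds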
[2] = binders from COS7 lysate, DM2A8 probe, primary screen, torsin A project, cell lysate, small-molecule microarray, fluorescence 635/667 (AID 1065); conditions: higher = more signal, COS7 lysate expressing mutant human TOR1A
[3] = binders of probe aFGF2 on microarray, primary screen, stem cell growth factor project, biochemical, small-molecule microarray, fluorescence 635/667 (AID 1067); conditions: higher = more signal;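 further: measures binding of biotinylated aFGF2 protein to printed compounds on slides; z-score merges feature fluorescence and signal-to-noise across triplicate slides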
[4] = binders of probe aFGF10 on microarray, primary screen, stem cell growth factor project, biochemical, small-molecule microarray, fluorescence 635/667 (AID 1071); conditions: higher = more signal;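 further: score merges 667 nm spot intensity and signal to noise from triplicate slides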
[5] = target: Neurogenic locus notch homolog protein 2 (Homo sapiens) (UniProt Q04721); test: Notch2 binders on small-molecule microarrays, primary screen, biochemical, small-molecule microarray, 635 nm fluorescence, stem cell growth factors (AID 1073); conditions: Notch2 binding, higher = more signal
Neurogenic locus notch homolog protein 2 (Homo sapiens), sequence (Q04721 whole entry, looked up, canonical isoform): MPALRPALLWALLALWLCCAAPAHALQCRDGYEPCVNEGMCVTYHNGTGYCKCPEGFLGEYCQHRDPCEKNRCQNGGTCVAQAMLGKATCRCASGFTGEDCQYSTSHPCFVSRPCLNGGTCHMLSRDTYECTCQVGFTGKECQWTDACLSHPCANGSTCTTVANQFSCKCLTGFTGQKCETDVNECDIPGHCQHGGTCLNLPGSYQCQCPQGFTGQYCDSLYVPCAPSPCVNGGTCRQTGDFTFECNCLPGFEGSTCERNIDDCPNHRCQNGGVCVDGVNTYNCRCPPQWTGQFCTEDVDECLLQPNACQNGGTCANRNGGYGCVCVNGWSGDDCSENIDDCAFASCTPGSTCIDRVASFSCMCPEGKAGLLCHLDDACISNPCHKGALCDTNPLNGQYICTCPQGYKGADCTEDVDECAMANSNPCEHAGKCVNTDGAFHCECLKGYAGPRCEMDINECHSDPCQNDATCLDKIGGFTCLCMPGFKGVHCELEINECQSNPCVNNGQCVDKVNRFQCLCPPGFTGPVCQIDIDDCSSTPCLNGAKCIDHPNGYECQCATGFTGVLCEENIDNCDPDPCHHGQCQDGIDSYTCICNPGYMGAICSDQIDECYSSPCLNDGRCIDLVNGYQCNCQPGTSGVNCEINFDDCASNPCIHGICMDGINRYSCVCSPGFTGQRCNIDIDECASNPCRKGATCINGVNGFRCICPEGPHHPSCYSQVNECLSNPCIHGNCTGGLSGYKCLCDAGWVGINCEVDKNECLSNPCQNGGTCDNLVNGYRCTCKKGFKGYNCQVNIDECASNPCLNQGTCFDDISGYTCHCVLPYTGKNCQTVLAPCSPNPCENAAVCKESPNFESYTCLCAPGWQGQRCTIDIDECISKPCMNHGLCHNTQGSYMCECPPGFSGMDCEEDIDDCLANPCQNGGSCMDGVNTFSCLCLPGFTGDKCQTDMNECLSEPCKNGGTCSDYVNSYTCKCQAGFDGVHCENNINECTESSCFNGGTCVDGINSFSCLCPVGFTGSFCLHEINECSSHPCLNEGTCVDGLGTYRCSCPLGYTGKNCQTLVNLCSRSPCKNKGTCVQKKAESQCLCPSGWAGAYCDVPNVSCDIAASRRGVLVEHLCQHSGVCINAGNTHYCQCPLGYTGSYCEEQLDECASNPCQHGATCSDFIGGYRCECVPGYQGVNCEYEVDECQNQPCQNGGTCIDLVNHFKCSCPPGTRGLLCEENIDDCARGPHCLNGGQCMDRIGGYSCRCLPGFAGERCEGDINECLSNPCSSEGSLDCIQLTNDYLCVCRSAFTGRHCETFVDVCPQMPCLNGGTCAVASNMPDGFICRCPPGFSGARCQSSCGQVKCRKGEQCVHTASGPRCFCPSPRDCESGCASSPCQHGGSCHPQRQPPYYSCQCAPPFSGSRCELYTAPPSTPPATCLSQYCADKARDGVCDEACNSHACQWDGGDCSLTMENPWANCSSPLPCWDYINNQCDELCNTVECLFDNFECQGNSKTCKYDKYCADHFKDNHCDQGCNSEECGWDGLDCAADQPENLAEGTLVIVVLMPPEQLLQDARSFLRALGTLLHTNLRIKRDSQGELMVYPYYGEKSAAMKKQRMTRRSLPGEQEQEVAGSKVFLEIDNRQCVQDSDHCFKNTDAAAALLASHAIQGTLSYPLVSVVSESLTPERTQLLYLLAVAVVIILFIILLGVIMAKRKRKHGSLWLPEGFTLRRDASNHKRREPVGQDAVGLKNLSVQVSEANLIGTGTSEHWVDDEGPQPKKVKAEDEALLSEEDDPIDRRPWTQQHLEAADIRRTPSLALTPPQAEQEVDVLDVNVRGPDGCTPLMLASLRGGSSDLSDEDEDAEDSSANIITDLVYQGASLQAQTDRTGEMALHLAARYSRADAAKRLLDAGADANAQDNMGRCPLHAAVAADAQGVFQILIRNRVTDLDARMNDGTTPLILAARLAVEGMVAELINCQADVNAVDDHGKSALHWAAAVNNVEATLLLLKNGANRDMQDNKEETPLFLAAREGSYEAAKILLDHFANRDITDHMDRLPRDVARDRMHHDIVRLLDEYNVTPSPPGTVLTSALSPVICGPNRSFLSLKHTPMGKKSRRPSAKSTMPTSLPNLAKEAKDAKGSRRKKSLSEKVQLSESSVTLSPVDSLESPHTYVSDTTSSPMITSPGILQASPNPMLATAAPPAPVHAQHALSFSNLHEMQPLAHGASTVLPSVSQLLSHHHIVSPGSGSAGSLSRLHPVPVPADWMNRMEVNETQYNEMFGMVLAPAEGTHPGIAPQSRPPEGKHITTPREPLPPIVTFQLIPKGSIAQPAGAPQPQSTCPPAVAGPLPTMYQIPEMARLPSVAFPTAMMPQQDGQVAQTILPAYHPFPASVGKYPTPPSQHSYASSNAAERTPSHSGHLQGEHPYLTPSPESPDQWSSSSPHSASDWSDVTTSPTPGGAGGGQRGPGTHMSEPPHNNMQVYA

[6] = target: Pro-neuregulin-1, membrane-bound isoform (Homo sapiens) (UniProt Q02297); test: NRG1 binders on small-molecule microarrays, primary screen, psychiatric disease protein project, biochemical, small-molecule microarray, fluorescence 635/667 (AID 1075); conditions: NRG1 binding, 635 nm fluorescence, higher = more signal;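 further: score combines 667 nm spot fluorescence with signal to noise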
Pro-neuregulin-1, membrane-bound isoform (Homo sapiens), sequence (Q02297 whole entry, looked up, the tested form may be a part, canonical isoform): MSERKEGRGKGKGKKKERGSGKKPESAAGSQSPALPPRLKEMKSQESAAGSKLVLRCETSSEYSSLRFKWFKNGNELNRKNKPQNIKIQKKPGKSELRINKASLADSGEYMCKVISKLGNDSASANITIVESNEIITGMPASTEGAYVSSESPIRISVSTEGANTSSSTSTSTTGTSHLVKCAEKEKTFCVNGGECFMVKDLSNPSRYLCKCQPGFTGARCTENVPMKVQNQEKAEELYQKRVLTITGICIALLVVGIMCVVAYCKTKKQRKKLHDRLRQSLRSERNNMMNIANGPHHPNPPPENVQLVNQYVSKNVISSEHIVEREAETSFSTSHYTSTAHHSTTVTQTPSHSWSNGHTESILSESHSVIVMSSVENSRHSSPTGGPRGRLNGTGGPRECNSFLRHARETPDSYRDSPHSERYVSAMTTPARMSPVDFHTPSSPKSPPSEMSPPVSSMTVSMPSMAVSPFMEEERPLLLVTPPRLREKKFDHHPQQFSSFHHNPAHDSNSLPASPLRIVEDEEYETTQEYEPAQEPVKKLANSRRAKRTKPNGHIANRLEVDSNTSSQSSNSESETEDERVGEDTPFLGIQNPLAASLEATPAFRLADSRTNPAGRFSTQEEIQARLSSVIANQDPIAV

[7] = system: Neuregulin-1 EGF-like domain; test: binders of neuregulin-1 EGF-like domain, primary screen, biochemical, small-molecule microarray, 635 nm fluorescence (AID 1081); conditions: small-molecule microarray binding, higher = more signal;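 further: binding of the protein to compounds printed on small-molecule microarray slides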
[8] = FRG1 promoter luciferase signal modulators, primary screen, FRG1 inhibition for FSHD, cell-based, C2C12 myotubes, firefly/Renilla luciferase, luminescence (AID 1084); conditions: higher = more signal, called active from +8 up or from −8 down
[9] = binders of probe aFST on microarray, primary screen, stem cell growth factor project, biochemical, small-molecule microarray, fluorescence 635/667 (AID 1086); conditions: higher = more signal;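 further: score merges 667 nm fluorescence with signal-to-noise of each printed compound spot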
[10] = binders of probe aHhip on microarray, primary screen, stem cell growth factor project, biochemical, small-molecule microarray, fluorescence 635/667 (AID 1087); conditions: higher = more signal;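 further: score merges spot fluorescence at 667nm with spot signal to noise ratio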
[11] = system: PRMT1 (protein arginine N-methyltransferase 1); test: PRMT1 binders on small-molecule microarrays, primary screen, biochemical, small-molecule microarray, 635 nm fluorescence (AID 1088); conditions: small-molecule microarray binding, higher = more signal;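 further: binding of Prmt1 protein to compounds spotted on small-molecule microarray slides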
[12] = yeast growth modulation, basal conditions, primary screen, YJM789 clinical isolate, OD600, 24 h (AID 1089);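 further: growth of clinical yeast isolate S. cerevisiae YJM 789 seeded 1000 cells per well; test concentration not given here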; conditions: S. cerevisiae YJM789 growth, higher = more signal, called active from +8 up or from −8 down
[13] = fission yeast growth modulation, primary screen, strain 972, OD600, 24 h, no modulator (AID 1090);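 further: basal condition with compound alone and no growth modifier present; test concentration not given here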; conditions: S. pombe 972 growth, higher = more signal, called active from +8 up or from −8 down
[14] = S. cerevisiae growth modulation with rapamycin, primary screen, strain BY4716, OD600, 96 h (AID 1091); conditions: higher = more signal, called active from +8 up or from −8 down; further: test concentration not given here
[15] = target: Torsin-1A-interacting protein 2 (Homo sapiens) (UniProt Q8NFQ8); test: LULL1 binders on small-molecule microarray, primary screen, cell lysate, human LULL1 lysate, 635/667 nm fluorescence (AID 1092); conditions: hLULL1 lysate binding, 635 nm fluorescence, higher = more signal;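 further: probe is lysate of COS7 cells overexpressing human LULL1; score merges per-feature 667 nm fluorescence with signal-to-noise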
Torsin-1A-interacting protein 2 (Homo sapiens), sequence (Q8NFQ8 whole entry, looked up): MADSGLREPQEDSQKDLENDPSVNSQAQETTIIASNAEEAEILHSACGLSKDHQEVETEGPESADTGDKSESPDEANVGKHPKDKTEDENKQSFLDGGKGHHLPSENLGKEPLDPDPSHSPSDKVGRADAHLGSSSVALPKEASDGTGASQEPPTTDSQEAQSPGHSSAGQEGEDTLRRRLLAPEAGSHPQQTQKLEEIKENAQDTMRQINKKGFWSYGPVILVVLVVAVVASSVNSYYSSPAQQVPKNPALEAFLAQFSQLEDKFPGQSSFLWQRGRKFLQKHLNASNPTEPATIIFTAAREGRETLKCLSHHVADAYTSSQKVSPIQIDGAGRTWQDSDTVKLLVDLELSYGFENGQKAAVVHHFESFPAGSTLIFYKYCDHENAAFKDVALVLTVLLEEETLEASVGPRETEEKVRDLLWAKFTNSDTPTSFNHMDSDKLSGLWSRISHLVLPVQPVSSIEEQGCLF

[16] = E. coli growth modulation, two-sided OD650, primary screen, E. coli filamentation project, strain DRC41, 24 h (AID 1093); conditions: OD650, 24 h, higher = more signal, called active from +8 up or from −8 down;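 further: MC1000 strain lacking acrAB efflux and sulA so SOS filamentation is blocked; test concentration not given here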
[17] = small-molecule microarray binders of probe aLefty2, primary screen, biochemical, biotinylated probe, 635/667 nm fluorescence (AID 1094); conditions: higher = more signal;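 further: score merges spot fluorescence near 667 nm with spot signal-to-noise ratio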
[18] = system: Noggin (protein binding on small-molecule microarray); test: Noggin binders on small-molecule microarray, primary screen, biochemical, 635/667 nm fluorescence (AID 1095); conditions: 635 nm fluorescence, higher = more signal;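 further: score merges 667 nm feature fluorescence with signal to noise over triplicate slides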
[19] = target: Neurogenic locus notch homolog protein 3 (Homo sapiens) (UniProt Q9UM47); test: NOTCH3 binders on small-molecule microarray, primary screen, biochemical, 635/667 nm fluorescence (AID 1096); conditions: NOTCH3 binding, 635 nm fluorescence, higher = more signal
[20] = small-molecule microarray binders of probe aEGFR, primary screen, biochemical, biotinylated probe, 635/667 nm fluorescence (AID 1097); conditions: higher = more signal;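 further: probe is a biotinylated anti-EGFR antibody binding compounds printed on slides; score combines fluorescence near 667 nm and signal to noise of each spot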

Structure (SMILES)	composite z-score [1]	composite z-score [2]	composite z-score [3]	composite z-score [4]	composite z-score [5]	composite z-score [6]	composite z-score [7]	z-score [8]	composite z-score [9]	composite z-score [10]	composite z-score [11]	z-score [12]	z-score [13]	z-score [14]	composite z-score [15]	z-score [16]	composite z-score [17]	composite z-score [18]	composite z-score [19]	composite z-score [20]
CCCCN1CC=CC23O[C@@H]4C=CCCOC(=O)C4[C@H]2C(=O)N(C(C)CO)[C@@H]3C1=O (stereo not given in full)	0.385 and 0.252	-0.371 and 0.204	-0.0753 and -0.135	-0.228 and 0.292	-0.921 and -0.936	1.1 and 0.324	0.839 and 1.04	0.489 (inactive) and -0.469 (inactive)	-0.337 and 0.104	-0.137 and 0.251	0.275 and -0.575	-0.601 (inactive) and 1.38 (inactive)	-0.158 (inactive) and 1.52 (inactive)	-0.164 (inactive) and 0.868 (inactive)	3.12 and -0.0307	-0.164 (inactive) and 0.287 (inactive)	-0.179 and -0.0421	-0.72 and -0.244	-0.391 and -0.4	-0.221 and 0.0329
C=CCN(C(=O)C1N(c2ccc(CCO)cc2)C(=O)C2C(C(=O)O)C3C=CC21O3)c1ccc(OC)cc1 (stereo not given)	0.0619 and 0.336	-0.767 and -0.885	-0.226 and -0.276	-0.19 and -1.02	-0.903 and -1.23	-0.0224 and -1.32	0.939 and -0.115	4.82 (inactive) and -0.639 (inactive)	-0.477 and -1.4	-0.132 and -0.236	-0.133 and -0.497	0.156 (inactive) and -0.236 (inactive)	0.332 (inactive) and -0.577 (inactive)	0.131 (inactive) and -1.62 (inactive)	0.0657 and -1.42	0.683 (inactive) and 2.67 (inactive)	-0.0641 and 0.0524	-1.24 and -0.818	0.0568 and -1.8	-0.302 and -0.367
COC(=O)CC=C[C@@H](C)[C@@H](CO)NS(=O)(=O)c1ccc(C)cc1	-0.659 and -0.717	0.406 and 0.605	-0.108 and -0.0656	0.242 and 0.526	0.157 and 0.444	-0.386 and -0.0111	0.081 and 0.253	0.862 (inactive) and -1.81 (inactive)	0.544 and 0.35	-0.147 and 0.0505	-0.0055 and 0.604	0.102 (inactive) and 0.479 (inactive)	-0.178 (inactive) and -0.491 (inactive)	0.218 (inactive) and -0.249 (inactive)	0.0736 and 1.26	-0.0928 (inactive) and 0.0226 (inactive)	-0.37 and -0.0533	0.598 and 0.856	-0.15 and 0.745	-0.118 and 0.0192
CC(C)[Si]1(C(C)C)OCc2cc(C3CC3)nc(CCc3ccccc3)c21	-0.141 and -0.208	-0.305 and 0.114	-0.0412 and -0.16	-0.124 and 0.172	0.0069 and 0.589	-0.352 and -0.0692	-1.21 and -0.253	-0.218 (inactive) and 0.53 (inactive)	0.0391 and 0.169	-0.0237 and -0.118	-0.834 and 0.139	0.289 (inactive) and 0.35 (inactive)	-1.32 (inactive) and 0.134 (inactive)	0.725 (inactive) and 0.474 (inactive)	-0.597 and 0.259	-0.102 (inactive) and -1.01 (inactive)	-0.22 and -0.0956	-0.27 and 0.258	-0.149 and 0.351	-0.109 and -0.0147
COC(=O)C1=C(C)N(Cc2ccccc2)C2=C(C(C)=O)[C@H](c3ccccc3)[C@@](O)(C(=O)OC)C(=O)N2[C@@H]1c1ccccc1	-0.449 and -0.481	0.468 and -0.61	-0.129 and -0.139	0.778 and -0.338	0.691 and 0.083	0.595 and -0.445	1.18 and -1.44	-2.61 (inactive) and -1.77 (inactive)	0.277 and -0.201	0.0515 and -0.281	1.09 and -0.374	0.0482 (inactive) and -3.34 (inactive)	-4.6 (inactive) and -4.09 (inactive)	-0.873 (inactive) and -2.14 (inactive)	0.72 and -0.756	-0.0134 (inactive) and -0.274 (inactive)	-0.0873 and -0.254	0.409 and 0.203	1.13 and -0.352	0.0729 and -0.118
COc1ccc(O[C@H]2C=C[C@@H](c3ccccc3)O[C@@H]2COC(=O)CCC(C)=NO[C@H](C)c2cn([C@H](CO)Cc3ccccc3)nn2)cc1	-0.647 and -0.694	0.535 and 0.365	-0.0682 and -0.171	0.241 and 0.038	0.203 and 0.35	0.338 and 0.692	-0.0177 and 0.384	1.61 (inactive) and 1.46 (inactive)	0.0869 and -0.364	-0.0196 and 0.201	0.88 and 0.299	0.479 (inactive) and 0.555 (inactive)	0.52 (inactive) and 0.0557 (inactive)	0.616 (inactive) and 1.32 (inactive)	0.026 and 0.303	0.204 (inactive) and 0.524 (inactive)	-0.353 and -0.312	0.393 and 0.795	0.155 and 0.167	0.257 and -0.336
C[C@@H]1CN2[C@@H](CC[C@@H](C)[C@@H]2c2ccc(Br)cc2)C(=O)O1	-0.267 and -0.0033	-0.0199 and 0.174	-0.116 and -0.0583	0.215 and 0.604	0.275 and 0.18	-0.368 and 0.158	-0.704 and -0.829	-0.735 (inactive) and -1.38 (inactive)	-0.145 and 0.0701	-0.0994 and -0.274	-0.477 and -0.0962	0.327 (inactive) and -1.72 (inactive)	0.398 (inactive) and -0.794 (inactive)	1.74 (inactive) and -0.538 (inactive)	-0.625 and 0.0053	0.0454 (inactive) and 0.082 (inactive)	-0.166 and -0.18	0.0137 and 0.546	-0.307 and -0.733	-0.111 and -0.154
C=CCN(C(=O)C(c1cccs1)N(C(=O)/C=C\C(=O)O)c1c(Cl)cccc1CO)c1ccc(OC)cc1 (stereo not given)	1.98 and 1.01	-0.781 and -0.551	-0.228 and -0.0608	-1.56 and -0.737	-1.87 and -1.28	1.04 and -0.796	0.782 and 0.0793	0.284 (inactive) and 0.649 (inactive)	-1 and -0.362	-0.164 and -0.229	-0.517 and -1.02	-0.521 (inactive) and 0.247 (inactive)	-1.88 (inactive) and -0.83 (inactive)	-1.51 (inactive) and -0.982 (inactive)	3.16 and 0.422	1.67 (inactive) and -0.311 (inactive)	0.018 and 0.522	-3.84 and -2.48	-1.02 and -1.39	-0.238 and -0.121
